# According to PubChem BioAssay (Tox21):
# Inconclusive results are not listed. Values without a mark were called inactive. Activity calls are given as the source filed them. Calls come from the whole dose curve; as a rule, active = well fitted curve in the direction sought with a large enough effect in the repeat runs; inconclusive = weak or mixed curves; inactive = no such curve, though single readings can be large; an effect the other way counts as inactive or inconclusive.
# Tested on: not listed separately
# Experiment: qHTS assay to identify small molecule antagonists of the androgen receptor (AR) signaling pathway using the MDA cell line - cell viability counter screen (AID 743041; note: nearly all actives have a fitted effect of over 45% in size)
# Conditions: MDA-kb2 viability, CellTiter-Fluor, 16 h, cells co-treated with R1881 androgen agonist; series mostly up to 70.3 µM; viability change, negative = cytotoxic: at the top concentration
# How it was run: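 R1881-driven MDA-kb2 AR-luc cells, 3,000/well, were dosed with library compounds for 16 h; cell health came from CellTiter-Fluor fluorescence in the reporter wells.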
# % is set by controls: 0 for no effect and ±100 for the full control effect.
Structure (SMILES),"viability change, negative = cytotoxic [%]",Potency
CCCCCCCCCCCCCCCCCCOCC(COP(=O)([O-])OCC[N+](C)(C)C)OC (stereo not given),3.19,
CON=C1C[C@]2(C[C@@H]3C[C@@H](C/C=C(\C)C[C@@H](C)/C=C/C=C4\CO[C@@H]5[C@H](O)C(C)=C[C@@H](C(=O)O3)[C@]45O)O2)O[C@H](/C(C)=C/C(C)C)[C@H]1C,,inactive
CC12CCC(C[N+](C)(CCC[N+](C)(C)C)C1)C2(C)C (stereo not given),5.46,
CSCCC(N)C(=O)O (stereo not given),4,

# Target: Androgen receptor (Homo sapiens) (UniProt P10275)
# Sequence (P10275 whole entry, looked up): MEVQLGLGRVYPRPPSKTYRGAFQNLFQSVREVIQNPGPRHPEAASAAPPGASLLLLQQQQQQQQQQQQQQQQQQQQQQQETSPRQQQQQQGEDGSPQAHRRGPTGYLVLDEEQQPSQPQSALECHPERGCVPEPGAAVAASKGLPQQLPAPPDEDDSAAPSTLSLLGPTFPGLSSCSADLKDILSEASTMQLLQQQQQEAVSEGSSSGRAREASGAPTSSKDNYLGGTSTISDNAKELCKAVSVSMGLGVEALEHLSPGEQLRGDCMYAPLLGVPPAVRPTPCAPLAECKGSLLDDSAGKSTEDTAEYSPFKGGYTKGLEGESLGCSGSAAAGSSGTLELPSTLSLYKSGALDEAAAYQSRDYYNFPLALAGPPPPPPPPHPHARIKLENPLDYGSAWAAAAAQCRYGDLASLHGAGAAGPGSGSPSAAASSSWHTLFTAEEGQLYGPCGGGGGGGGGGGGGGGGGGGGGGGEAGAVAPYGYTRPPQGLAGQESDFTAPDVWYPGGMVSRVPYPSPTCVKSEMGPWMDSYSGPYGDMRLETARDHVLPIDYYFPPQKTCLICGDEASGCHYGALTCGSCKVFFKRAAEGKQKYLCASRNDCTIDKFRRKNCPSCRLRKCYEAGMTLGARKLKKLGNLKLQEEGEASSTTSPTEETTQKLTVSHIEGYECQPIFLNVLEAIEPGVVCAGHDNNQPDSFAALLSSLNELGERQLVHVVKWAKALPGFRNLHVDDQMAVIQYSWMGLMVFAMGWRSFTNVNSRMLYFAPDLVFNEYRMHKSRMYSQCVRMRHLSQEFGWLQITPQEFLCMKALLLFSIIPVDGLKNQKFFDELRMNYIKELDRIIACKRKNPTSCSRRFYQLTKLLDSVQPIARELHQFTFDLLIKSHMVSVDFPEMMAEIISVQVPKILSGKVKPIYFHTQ
# Experiment: qHTS assay to identify small molecule antagonists of the androgen receptor (AR) signaling pathway using the MDA cell line (AID 743042; note: nearly all actives have a fitted effect of over 55% in size)
# Conditions: MDA-kb2 AR-luc, MMTV luciferase, R1881 antagonist, 16 h; series mostly up to 70.3 µM; activity change, negative = inhibition: at the top concentration
# How it was run: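 Antagonist mode: compounds plus R1881 agonist added to MDA-kb2 AR-luc cells, incubated 16 h at 37C. Luciferase reporter luminescence quantified, with multiplexed CellTiter-Fluor readout for cell viability.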
Structure (SMILES),"activity change, negative = inhibition [%]",Potency
CO/N=C(\C(=O)N[C@@H]1C(=O)N2C(C(=O)O)=C(CSc3cnns3)CS[C@H]12)c1csc(N)n1,-11.3,
O=C1c2ccccc2C(=O)C1c1ccc(F)cc1,27.3,
CCN(CC)CCn1c(=O)c(Cc2ccc(OC)cc2)nc2ccccc21,2.33,
O=P(O)(O)CP(=O)(O)O,10.5,
N[C@@H](Cc1cnc[nH]1)C(=O)O,-0.88,
CON=C1C[C@]2(C[C@@H]3C[C@@H](C/C=C(\C)C[C@@H](C)/C=C/C=C4\CO[C@@H]5[C@H](O)C(C)=C[C@@H](C(=O)O3)[C@]45O)O2)O[C@H](/C(C)=C/C(C)C)[C@H]1C,,inactive
